Data published in PubChem BioAssay.
Calls of active or inactive are those of the source.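 The calls were made as follows, unless noted: active = normalized viability below 100% at a tested concentration; inactive = the rest.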

Tests used:
[1] = ovarian cancer cell viability with rucaparib, profiling panel, oncology-focused library, rucaparib conditional (AID 1508598); conditions: patient-derived ovarian cancer cells, CellTiter-Glo viability, 144 h, active compounds read low
[2] = biological target: NAD(+) hydrolase SARM1 (Homo sapiens) (UniProt Q6SZW1); assay: SARM1 TIR NADase inhibitors, cell lysate, NAD-Glo luminescence (AID 1508614;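 active = compound whose remaining NAD level is above about 45 nM, limit read from the data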;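 also: higher remaining NAD means stronger inhibition of SARM1 NADase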); conditions: SAM-TIR HEK293T lysate NADase, at 1 µM, active compounds read high
Chain of NAD(+) hydrolase SARM1 (Homo sapiens) (Q6SZW1 whole entry, looked up): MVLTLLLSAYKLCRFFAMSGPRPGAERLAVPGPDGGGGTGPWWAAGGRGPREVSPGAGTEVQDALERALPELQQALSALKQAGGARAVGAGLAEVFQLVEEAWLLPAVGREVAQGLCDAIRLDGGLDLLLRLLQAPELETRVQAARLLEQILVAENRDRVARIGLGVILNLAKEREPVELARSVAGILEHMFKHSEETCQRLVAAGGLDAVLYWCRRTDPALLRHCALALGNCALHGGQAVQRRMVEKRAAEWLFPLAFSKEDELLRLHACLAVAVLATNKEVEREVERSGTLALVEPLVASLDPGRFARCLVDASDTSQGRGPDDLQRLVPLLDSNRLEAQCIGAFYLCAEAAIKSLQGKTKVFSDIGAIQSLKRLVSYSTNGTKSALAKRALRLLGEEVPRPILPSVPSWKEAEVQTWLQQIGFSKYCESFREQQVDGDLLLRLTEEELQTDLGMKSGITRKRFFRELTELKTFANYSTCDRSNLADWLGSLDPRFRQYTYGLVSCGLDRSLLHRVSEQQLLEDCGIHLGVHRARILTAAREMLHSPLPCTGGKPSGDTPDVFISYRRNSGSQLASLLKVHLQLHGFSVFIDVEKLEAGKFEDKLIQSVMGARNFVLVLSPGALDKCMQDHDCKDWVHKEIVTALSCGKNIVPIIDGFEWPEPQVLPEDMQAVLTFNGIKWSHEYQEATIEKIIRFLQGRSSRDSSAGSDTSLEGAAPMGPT

[3] = at 0.000305 µM, OCI-C5x cells, with rucaparib 10 µM, 100% = cells with rucaparib alone
[4] = at 0.000305 µM, OCI-C5x cells, without rucaparib
[5] = at 0.000305 µM, OCI-P5x cells, with rucaparib 20 µM, 100% = cells with rucaparib alone
[6] = at 0.000305 µM, OCI-P5x cells, without rucaparib
[7] = at 0.00122 µM, OCI-C5x cells, with rucaparib 10 µM, 100% = cells with rucaparib alone
[8] = at 0.00122 µM, OCI-C5x cells, without rucaparib
[9] = at 0.00122 µM, OCI-P5x cells, with rucaparib 20 µM, 100% = cells with rucaparib alone
[10] = at 0.00122 µM, OCI-P5x cells, without rucaparib
[11] = at 0.00488 µM, OCI-C5x cells, with rucaparib 10 µM, 100% = cells with rucaparib alone
[12] = at 0.00488 µM, OCI-C5x cells, without rucaparib
[13] = at 0.00488 µM, OCI-P5x cells, with rucaparib 20 µM, 100% = cells with rucaparib alone
[14] = at 0.00488 µM, OCI-P5x cells, without rucaparib
[15] = at 0.0195 µM, OCI-C5x cells, with rucaparib 10 µM, 100% = cells with rucaparib alone
[16] = at 0.0195 µM, OCI-C5x cells, without rucaparib
[17] = at 0.0195 µM, OCI-P5x cells, with rucaparib 20 µM, 100% = cells with rucaparib alone
[18] = at 0.0195 µM, OCI-P5x cells, without rucaparib
[19] = at 0.0781 µM, OCI-C5x cells, with rucaparib 10 µM, 100% = cells with rucaparib alone
[20] = at 0.0781 µM, OCI-C5x cells, without rucaparib
[21] = at 0.0781 µM, OCI-P5x cells, with rucaparib 20 µM, 100% = cells with rucaparib alone
[22] = at 0.0781 µM, OCI-P5x cells, without rucaparib
[23] = at 0.313 µM, OCI-C5x cells, with rucaparib 10 µM, 100% = cells with rucaparib alone
[24] = at 0.313 µM, OCI-C5x cells, without rucaparib
[25] = at 0.313 µM, OCI-P5x cells, with rucaparib 20 µM, 100% = cells with rucaparib alone
[26] = at 0.313 µM, OCI-P5x cells, without rucaparib
[27] = at 1.25 µM, OCI-C5x cells, with rucaparib 10 µM, 100% = cells with rucaparib alone
[28] = at 1.25 µM, OCI-C5x cells, without rucaparib
[29] = at 1.25 µM, OCI-P5x cells, with rucaparib 20 µM, 100% = cells with rucaparib alone
[30] = at 1.25 µM, OCI-P5x cells, without rucaparib
[31] = at 5 µM, OCI-C5x cells, with rucaparib 10 µM, 100% = cells with rucaparib alone
[32] = at 5 µM, OCI-C5x cells, without rucaparib
[33] = at 5 µM, OCI-P5x cells, with rucaparib 20 µM, 100% = cells with rucaparib alone
[34] = at 5 µM, OCI-P5x cells, without rucaparib

O=C(O)c1cc(I)ccc1NC(=O)[C@H](Cc1ccccc1)NCc1ccccc1
active: viability [1, 5] 98.3% | viability [1, 10] 99.9% | viability [1, 13] 98.6% | viability [1, 14] 97.1% | viability [1, 17] 95.6% | viability [1, 18] 99.8% | viability [1, 21] 97.8% | viability [1, 22] 92.4% | viability [1, 25] 95.5% | viability [1, 26] 85.4% | viability [1, 29] 80.7% | viability [1, 30] 77.5% | viability [1, 33] 73.4% | viability [1, 34] 81.4%
inactive: viability [1, 3] 126% | viability [1, 4] 116% | viability [1, 6] 102% | viability [1, 7] 129% | viability [1, 8] 111% | viability [1, 9] 107% | viability [1, 11] 133% | viability [1, 12] 118% | viability [1, 15] 119% | viability [1, 16] 116% | viability [1, 19] 124% | viability [1, 20] 116% | viability [1, 23] 134% | viability [1, 24] 111% | viability [1, 27] 132% | viability [1, 28] 115% | viability [1, 31] 126% | viability [1, 32] 112%

O=C(O)[C@H](O)[C@@H](O)[C@H](O)[C@H](O)CO
inactive: remaining NAD [2] 10 nM

CC(=O)O[C@H]1C(=O)[C@@]2(C)C([C@H](OC(=O)c3ccccc3)[C@]3(O)C[C@H](OC(=O)[C@H](O)[C@@H](NC(=O)c4ccccc4)c4ccccc4)C(C)=C1C3(C)C)[C@]1(OC(C)=O)CO[C@@H]1C[C@H]2O (some centres undefined)
active: viability [1, 11] 75.3% | viability [1, 12] 71.2% | viability [1, 13] 97.9% | viability [1, 14] 39.8% | viability [1, 15] 37% | viability [1, 16] 35.9% | viability [1, 17] 63.2% | viability [1, 18] 16.9% | viability [1, 19] 34.2% | viability [1, 20] 30.2% | viability [1, 21] 64.9% | viability [1, 22] 17.4% | viability [1, 23] 36.2% | viability [1, 24] 29.8% | viability [1, 25] 57.9% | viability [1, 26] 18.2% | viability [1, 27] 30% | viability [1, 28] 32.8% | viability [1, 29] 56.9% | viability [1, 30] 18.7% | viability [1, 31] 24.5% | viability [1, 32] 24.4% | viability [1, 33] 34.2% | viability [1, 34] 17%
inactive: viability [1, 3] 112% | viability [1, 4] 129% | viability [1, 5] 125% | viability [1, 6] 125% | viability [1, 7] 114% | viability [1, 8] 121% | viability [1, 9] 119% | viability [1, 10] 123%

CCOc1ccc(Cc2cc([C@@H]3O[C@H](CO)[C@@H](O)[C@H](O)[C@@H]3O)ccc2Cl)cc1
inactive: viability [1, 3] 111% | viability [1, 4] 102% | viability [1, 7] 126% | viability [1, 8] 108% | viability [1, 11] 108% | viability [1, 12] 106% | viability [1, 13] 105% | viability [1, 15] 117% | viability [1, 16] 116% | viability [1, 17] 101% | viability [1, 18] 107% | viability [1, 19] 111% | viability [1, 20] 108% | viability [1, 21] 106% | viability [1, 22] 106% | viability [1, 23] 112% | viability [1, 24] 118% | viability [1, 25] 105% | viability [1, 26] 105% | viability [1, 27] 111% | viability [1, 28] 118% | viability [1, 30] 112% | viability [1, 31] 110% | viability [1, 32] 121% | viability [1, 33] 106% | viability [1, 34] 109%
active: viability [1, 5] 94.3% | viability [1, 6] 91.9% | viability [1, 9] 96.6% | viability [1, 10] 98.1% | viability [1, 14] 98.8% | viability [1, 29] 99.3%

CC1(C)C=C(CN2C/C(=C/c3ccc(F)cc3)C(=O)/C(=C/c3ccc(F)cc3)C2)C(C)(C)N1O
active: viability [1, 5] 90.6% | viability [1, 6] 90.1% | viability [1, 9] 80% | viability [1, 10] 81.9% | viability [1, 13] 74.5% | viability [1, 14] 83.8% | viability [1, 17] 71% | viability [1, 18] 81.9% | viability [1, 25] 96.7% | viability [1, 33] 55.9% | viability [1, 34] 97.4%
inactive: viability [1, 3] 136% | viability [1, 4] 110% | viability [1, 7] 117% | viability [1, 8] 106% | viability [1, 11] 131% | viability [1, 12] 112% | viability [1, 15] 127% | viability [1, 16] 112% | viability [1, 19] 124% | viability [1, 20] 117% | viability [1, 21] 102% | viability [1, 22] 106% | viability [1, 23] 125% | viability [1, 24] 109% | viability [1, 26] 103% | viability [1, 27] 127% | viability [1, 28] 118% | viability [1, 29] 102% | viability [1, 30] 105% | viability [1, 31] 124% | viability [1, 32] 115%
